Experimental data as given in PubChem BioAssay (Tox21).
Several values for one entry are separate records, joined by “and”; a condition that tells them apart may be missing. Equal values may be shown once. Inconclusive results are not listed. Where a call stands in place of a potency, no number is given. The source holds several records for some structures; these can differ, active in one and inactive in another. Activity calls are given as the source filed them. Unless noted, calls follow the shape of the dose curve; as a rule, active = well fitted curve in the direction sought with a large enough effect in the repeat runs; inconclusive = weak or mixed curves; inactive = no such curve, though single readings can be large; an effect the other way counts as inactive or inconclusive.

Experiments:
[1] = qHTS assay to identify aromatase inhibitors - cell viability counter screen (AID 743084);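 also: cells stimulated with testosterone during compound exposure; nearly all actives have a fitted effect of over 55% in size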; also: potency is read from the fitted curve at half-maximal effect
[2] = target: Aryl hydrocarbon receptor (Homo sapiens) (UniProt P35869); experiment: qHTS assay to identify small molecule that activate the aryl hydrocarbon receptor (AhR) signaling pathway (AID 743085); also: nearly all actives have a fitted effect of over 15% in size; also: potency is read from the fitted curve at half-maximal effect;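 as to activation: HG2L7.5c1 human HepG2 liver cells with stably integrated DRE-driven firefly reporter; series mostly up to about 70 µM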
Method in brief: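 Stably transfected human liver carcinoma cells (HG2L7.5c1; 20 DRE-firefly luciferase) were incubated 5 h, dosed, and kept 24 h at 37C. Agonism was scored from increased luciferase luminescence.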

[3] = qHTS assay to identify small molecule that activate the aryl hydrocarbon receptor (AhR) signaling pathway - cell viability counter screen (AID 743086); also: nearly all actives have a fitted effect of over 45% in size; also: potency is read from the fitted curve at half-maximal effect;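 as to viability change, negative = cytotoxic: HepG2 liver cells carrying the AhR DRE luciferase reporter; series mostly up to about 70 µM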
Method in brief: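 HepG2-AhR-luc (HG2L7.5c1) cells, 4000/well, treated 24 h at 37 C with compound; viability measured as CellTiter-Fluor fluorescence after 30 min in the same wells as the luciferase read.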

[4] = target: Peroxisome proliferator-activated receptor gamma (Homo sapiens) (UniProt P37231); experiment: qHTS assay to identify small molecule agonists of the peroxisome proliferator-activated receptor gamma (PPARg) signaling pathway (AID 743094; active = well fitted activation curve with a large enough effect in the signal ratio in the repeat runs, not every such curve was filed as active; the % refers to the signal ratio)
Method in brief: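 GeneBLAzer PPARg UAS-bla HEK293H cells carrying a stably integrated beta-lactamase reporter were pre-incubated 5 h at 37C, then exposed to compounds in DMSO for 17 h at 37C; LiveBLAzer B/G FRET substrate was added for 1 h at room temperature and fluorescence read.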

[5] = qHTS assay for small molecule agonists of the antioxidant response element (ARE) signaling pathway - cell viability counter screen (AID 743203; calls by dose curve; also: nearly all actives have a fitted effect of over 55% in size; also: potency is read from the fitted curve at half-maximal effect)
Method in brief: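 CellSensor ARE-bla HepG2 cells, 2,000 per well, rested 5 hrs at 37C/5% CO2, then exposed to compound in DMSO for 16 hrs; viability read as CellTiter-Glo luminescence after 30 min at room temperature, in the reporter wells.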

[6] = qHTS assay for small molecule activators of the heat shock response signaling pathway - cell viability counter screen (AID 743209); also: nearly all actives have a fitted effect of over 50% in size; also: potency is read from the fitted curve at half-maximal effect
Method in brief: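 CellSensor HSE-bla HeLa cells, plated overnight at 37 C/5% CO2, were exposed to compounds in DMSO for 5 h at 37 C. Viability was then read in the same wells by CellTiter-Glo luminescence after 30 min at room temperature.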

[7] = qHTS assay for small molecule activators of the heat shock response signaling pathway (AID 743210; active = well fitted activation curve with a large enough effect in the signal ratio in the repeat runs, with a control signal flat, not every such curve was filed as active; the % refers to the signal ratio; also: series mostly up to about 63 µM)
Method in brief: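 HSE-bla HeLa cells (beta-lactamase reporter under heat shock response elements), plated overnight, then exposed to compounds 5 h at 37 C; LiveBLAzer B/G FRET substrate added, 2.5 h at room temperature, fluorescence intensity read.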

[8] = qHTS assay to identify small molecule antagonists of the peroxisome proliferator-activated receptor gamma (PPARg) signaling pathway - cell viability counter screen (AID 743194); details: Potency: co-treated with 50 nM rosiglitazone; also: nearly all actives have a fitted effect of over 55% in size; also: potency is read from the fitted curve at half-maximal effect
Method in brief: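 Cytotoxicity counter screen in PPARg-bla HEK293H cells, same wells as reporter assay. Compounds plus 50 nM rosiglitazone (final) for 17 h at 37 C, then viability read by CellTiter-Glo luminescence.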

[9] = qHTS assay for small molecule agonists of the antioxidant response element (ARE) signaling pathway (AID 743202; active = well fitted activation curve with a large enough effect in the signal ratio in the repeat runs, not every such curve was filed as active; the % refers to the signal ratio; also: potency is read from the fitted curve at half-maximal effect)
Method in brief: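 ARE-bla HepG2 cells (beta-lactamase reporter under the antioxidant response element), plated 5 hours, then exposed to compounds 16 hours at 37 C. LiveBLAzer B/G FRET substrate added for 2 hours at room temperature; fluorescence intensity read.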

[10] = target: Peroxisome proliferator-activated receptor gamma (Homo sapiens) (UniProt P37231); experiment: qHTS assay to identify small molecule antagonists of the peroxisome proliferator-activated receptor gamma (PPARg) signaling pathway (AID 743191; calls by dose curve; also: nearly all actives have a fitted effect of over 30% in size; also: potency is read from the fitted curve at half-maximal effect)
Method in brief: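 GeneBLAzer PPARg UAS-bla HEK293H cells, 5 h post-plating, exposed to compounds 17 h at 37C. LiveBLAzer B/G FRET substrate added for 1 h at room temperature; beta-lactamase reporter read by fluorescence intensity.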

Aryl hydrocarbon receptor (Homo sapiens), sequence (P35869 whole entry, looked up): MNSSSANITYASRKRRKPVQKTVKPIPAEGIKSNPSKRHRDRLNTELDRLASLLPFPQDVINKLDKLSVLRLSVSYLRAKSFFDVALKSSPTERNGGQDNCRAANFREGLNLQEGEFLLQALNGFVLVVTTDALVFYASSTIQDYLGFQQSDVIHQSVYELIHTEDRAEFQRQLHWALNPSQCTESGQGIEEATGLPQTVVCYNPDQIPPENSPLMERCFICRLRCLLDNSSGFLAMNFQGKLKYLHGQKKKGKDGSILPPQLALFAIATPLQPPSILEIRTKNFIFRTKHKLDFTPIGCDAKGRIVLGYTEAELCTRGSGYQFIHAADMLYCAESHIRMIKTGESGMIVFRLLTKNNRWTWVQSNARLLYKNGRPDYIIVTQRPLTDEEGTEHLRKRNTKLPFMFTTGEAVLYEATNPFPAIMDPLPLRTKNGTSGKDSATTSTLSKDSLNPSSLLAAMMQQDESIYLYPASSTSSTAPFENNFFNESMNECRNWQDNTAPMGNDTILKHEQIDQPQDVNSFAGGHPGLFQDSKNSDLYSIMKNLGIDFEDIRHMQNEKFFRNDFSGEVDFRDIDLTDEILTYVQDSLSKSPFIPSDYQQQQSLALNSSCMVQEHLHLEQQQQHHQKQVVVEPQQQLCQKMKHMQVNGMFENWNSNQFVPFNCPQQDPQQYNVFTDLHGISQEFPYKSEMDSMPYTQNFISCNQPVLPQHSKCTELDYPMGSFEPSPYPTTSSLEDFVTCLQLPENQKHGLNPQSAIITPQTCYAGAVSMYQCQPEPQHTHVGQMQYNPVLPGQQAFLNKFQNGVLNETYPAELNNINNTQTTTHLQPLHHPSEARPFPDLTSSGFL
Peroxisome proliferator-activated receptor gamma (Homo sapiens), sequence (P37231 whole entry, looked up): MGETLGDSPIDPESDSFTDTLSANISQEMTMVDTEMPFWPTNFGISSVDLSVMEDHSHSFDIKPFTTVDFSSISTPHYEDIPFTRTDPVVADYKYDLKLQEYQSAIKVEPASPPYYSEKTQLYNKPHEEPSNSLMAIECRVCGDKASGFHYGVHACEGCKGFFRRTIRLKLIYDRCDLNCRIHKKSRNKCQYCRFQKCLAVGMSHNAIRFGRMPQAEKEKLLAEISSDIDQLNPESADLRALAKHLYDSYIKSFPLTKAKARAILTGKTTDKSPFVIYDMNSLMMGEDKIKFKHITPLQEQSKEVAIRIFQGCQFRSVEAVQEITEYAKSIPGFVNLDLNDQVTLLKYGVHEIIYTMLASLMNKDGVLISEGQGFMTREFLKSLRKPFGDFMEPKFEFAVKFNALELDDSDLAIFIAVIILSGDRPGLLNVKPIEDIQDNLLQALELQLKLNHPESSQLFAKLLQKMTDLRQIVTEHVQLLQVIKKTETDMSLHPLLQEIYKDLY

Row | SMILES | Potency [1] | Potency [2] | Potency [3] | Potency [4] | Potency [5] | Potency [6] | outcome [7] | Potency [8] | Potency [9] | activation [9] | viability change, negative = cytotoxic [5] | activity change, negative = cytotoxicity [6] | activation [7] | Potency [10]
1 | O=C1c2ccccc2C(=O)C1C(=O)C(c1ccccc1)c1ccccc1 | inactive | 29.8 µM (active) | inactive | inactive | inactive | inactive | inactive | – | – | – | – | – | – | –
2 | C=CCC1([C@H](C)CCC)C(=O)NC(=O)NC1=O | inactive | inactive | inactive | inactive | inactive | inactive | inactive | inactive | – | – | – | – | – | –
3 | CC(=O)[C@H]1CC[C@H]2[C@@H]3CC[C@H]4C[C@](C)(O)CC[C@]4(C)[C@H]3CC[C@]12C | inactive | inactive | inactive | inactive | inactive | inactive | inactive | inactive | – | – | – | – | – | –
4 | c1ccoc1 | inactive | inactive | inactive | inactive | inactive | – | inactive | – | inactive | – | – | – | – | –
5 | CC(Cl)Cl | inactive | inactive | inactive | inactive | inactive | – | inactive | inactive | – | – | – | – | – | –
6 | NS(=O)(=O)C(F)(F)C(F)(F)C(F)(F)C(F)(F)C(F)(F)C(F)(F)C(F)(F)C(F)(F)F | inactive | inactive | inactive | inactive | 68.6 µM (active) | 49 µM (active) | – | 43.6 µM (active) | – | – | – | – | – | –
7 | Cc1ccccc1CCl | inactive | inactive | inactive | inactive | inactive | inactive | inactive | inactive | – | – | – | – | – | –
8 | COC(=O)C(Cl)C(=O)OC | inactive | inactive | inactive | inactive | inactive | – | inactive | inactive | – | – | – | – | – | –
9 | O=C(O)C(F)(F)C(F)(F)C(F)(F)C(F)(F)C(F)(F)C(F)(F)C(F)(F)C(F)(F)C(F)(F)C(F)(F)F | inactive | inactive | inactive | inactive | inactive | inactive | inactive | – | – | – | – | – | – | –
10 | CN(C)c1ccc(N(C)C)cc1 | inactive | 61.3 µM (active) | inactive | inactive | inactive | inactive | inactive | inactive | – | – | – | – | – | –
11 | CCCC(=O)Cl | inactive | inactive | inactive | inactive | inactive | inactive | inactive | inactive | – | – | – | – | – | –
12 | NCC(CC(=O)O)c1ccc(Cl)cc1 (configuration not stated) | inactive | inactive | inactive | inactive | – | – | – | – | – | -5.3% [at 0.756 µM] (inactive) | 4.15% [at 0.756 µM] (inactive) | 1.94% [at 0.55 µM] (inactive) | -1.61% [at 0.55 µM] (inactive) | –
13 | CCOc1ccc(C(C)(C)COCc2cccc(Oc3ccccc3)c2)cc1 | inactive | inactive | inactive | inactive | inactive | inactive | inactive | – | – | – | – | – | – | –
14 | O=C(O)c1ccccc1C(=O)Nc1cccc2ccccc12 | inactive | 13.7 µM (active) | inactive | inactive | inactive | inactive | inactive | – | – | – | – | – | – | –
15 | [O-][Cl+]O | inactive | inactive | inactive | inactive | inactive | inactive | inactive | – | – | – | – | – | – | –
16 | COc1nn(C(=O)NS(=O)(=O)c2ccccc2OC(F)(F)F)c(=O)n1C | inactive | inactive | inactive | inactive | inactive | inactive | inactive | inactive | – | – | – | – | – | –
17 | N#CCC#N | inactive | inactive | inactive | inactive | inactive | – | – | – | inactive | – | – | – | – | –

Row | SMILES | Potency [1] | Potency [2] | Potency [3] | Potency [4] | Potency [5] | Potency [6] | outcome [7] | Potency [8] | Potency [9] | activation [9] | viability change, negative = cytotoxic [5] | activity change, negative = cytotoxicity [6] | activation [7] | Potency [10]
18 | CCOP(=S)(OCC)Oc1cc(Cl)c(Br)cc1Cl | inactive | 9.69 µM (active) | inactive | inactive | inactive | – | inactive | – | inactive | – | – | – | – | –
19 | COC(=O)C(C)N(C(=O)Cc1ccccc1)c1c(C)cccc1C (configuration not stated) | inactive | inactive | inactive | inactive | inactive | inactive | inactive | inactive | – | – | – | – | – | –
20 | CC/C(=N\OC/C=C/Cl)C1=C(O)CC(C2CCOCC2)CC1=O (configuration not stated) | inactive | inactive | inactive | inactive | inactive | – | inactive | – | inactive | – | – | – | – | –
21 | O=[N+]([O-])C(Br)(CO)CO | 61.1 µM (active) | inactive | inactive | inactive | inactive | – | inactive | inactive | – | – | – | – | – | –
22 | O=[N+]([O-])c1ccc(F)c([N+](=O)[O-])c1 | inactive and 30.9 µM (active) | inactive | inactive and 49 µM (active) | inactive | 30.9 µM (active) | – | – | – | – | – | – | – | – | –
23 | c1ccc(CN2CCNCC2)cc1 | inactive | inactive | inactive | – | inactive | inactive | – | inactive | inactive | – | – | – | – | –
24 | Nc1ccc(N=Nc2ccc(-c3ccc(N=Nc4c(S(=O)(=O)O)cc5cc(S(=O)(=O)O)c(N=Nc6ccccc6)c(O)c5c4N)cc3)cc2)c(N)c1 | 31.3 µM (active) | 5.56 µM (active) | 39.4 µM (active) | – | inactive | inactive | – | inactive | inactive | – | – | – | – | –
25 | OC(c1ccc(Cl)cc1)(c1ccc(Cl)cc1)c1cccnc1 | inactive | inactive | inactive | – | 61.1 µM (active) | inactive | – | – | – | – | – | – | – | –
26 | C[N+](C)(C)CCCl | inactive | inactive | inactive | – | inactive | inactive | inactive | – | inactive | – | – | – | – | –
27 | CC1(C)[C@H](C=C(Cl)Cl)[C@@H]1C(=O)O[C@@H](C#N)c1cccc(Oc2ccccc2)c1 | inactive | inactive | inactive | – | inactive | inactive | – | inactive | inactive | – | – | – | – | –
28 | S=C=NCc1ccccc1 | inactive | inactive | inactive | – | – | – | – | – | 24.6 µM (active) | – | – | – | – | –
29 | CCOC(=O)[C@]1(c2ccccc2)Oc2ccccc2[C@@H]1N | inactive | inactive | inactive | – | – | inactive | inactive | – | – | – | – | – | – | inactive
30 | CO/C=C(/C(=O)OC)c1ccccc1COc1cccc(C(F)(F)F)n1 | 61.1 µM (active) | inactive | inactive | – | – | inactive | inactive | – | – | – | – | – | – | 4.36 µM (active)
31 | COP(=O)(OC)O/C(=C/Cl)c1cc(Cl)c(Cl)cc1Cl | inactive | inactive | inactive | – | inactive | inactive | inactive | – | 5.75 µM (active) | – | – | – | – | –
32 | CCOc1nc(F)cc2nc(S(=O)(=O)Nc3c(Cl)cccc3Cl)nn12 | inactive | inactive | inactive | – | inactive | inactive | inactive | inactive | inactive | – | – | – | – | inactive
33 | C=CC(=O)OC | inactive | inactive | inactive | – | inactive | inactive | inactive | inactive | inactive | – | – | – | – | –
